This is a sample that favours compounds with a hit; in the whole collection about 2.2% have one here.
Ba/F3 V617F tox = reduced viability of JAK2V617F-dependent Ba/F3 cells, primary screen, JAK2V617F inhibitor project, cell-based, Ba/F3 EpoR-JAK2V617F, luminescence; inhibition, % at 5.6 µM; 220,000 compounds, 1.1% hits; ATP luminescence;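 active means inhibition above the campaign mean plus 3 SD over all tested compounds, cut at about 24% in these data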;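 further: cytokine-independent growth of Ba/F3 cells driven by EpoR plus mutant JAK2; 0% = DMSO-treated cells and 100% = JAK inhibitor I control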
KLF5 inh = KLF5 expression inhibitors, primary screen, DLD-1 cells, luminescence; 290,000 compounds, 0.23% hits; DLD-1 KLF5 promoter-luciferase reporter; inhibition, % at 5 µM;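 active means inhibition above a per-plate limit of that plate's mean compound inhibition plus 3 SD, cut at about 60% in these data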;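 further: 0% = DMSO wells and 100% = LY294002 at 200 µM; higher means less KLF5 promoter-driven luciferase light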
IEC-6 tox = cytotoxicity in IEC-6 intestinal epithelial cells, primary screen, cytotoxicity control for KLF5 inhibitor project, cell-based, luminescence; IEC-6 cytotoxicity, luminescence viability; inhibition, % at 5 µM; 290,000 compounds, 0.78% hits; AID 1825, 2009; in the data active means inhibition above about 22%;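 further: 0% = plate median of test compound wells and 100% = cytotoxic reference compound wells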
BaF3 parental = parental Ba/F3 cell viability inhibition, counter-screen for JAK2V617F inhibitor project, murine pro-B, CellTiter-Glo luminescence | CellTiter-Glo ATP luminescence | inhibition, % at 5.6 µM | 220,000 compounds, 1.1% hits | AID 1486, 2009;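 active means inhibition above a per-campaign cutoff, the mean inhibition of all tested compounds plus 3 SD, cut at about 27% in these data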;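 further: 0% = DMSO wells and 100% = JAK Inhibitor I control wells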
APP 5UTR inh = inhibitors of APP translation via 5'UTR reporter, primary screen, APP 5'UTR luciferase, SH-SY5Y cells; AID 1285, 2008; SH-SY5Y APP 5'UTR-luciferase reporter, luminescence; inhibition, % at 2 µM; 190,000 compounds, 0.82% hits;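 active means inhibition above a set limit, derived from the sample mean plus 3 SD, cut at about 45% in these data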
aSyn UTR inh = MLPCN primary screen, SNCA 5' untranslated region | alpha-synuclein 5'UTR reporter, inhibitor activity | inhibition, % (tested at 7.5 µM) | 300,000 compounds, 0.82% hits; in the data active means inhibition above about 60%;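 further: H4 neuroglioblastoma cells stably carrying SNCA 5'UTR luciferase fusion; 0% = DMSO wells and 100% = positive control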
Active calls of the source: *; . = no result shown.

SMILES	Ba/F3 V617F tox	KLF5 inh	IEC-6 tox	BaF3 parental	APP 5UTR inh	aSyn UTR inh
CCCCNc1nc2c(c(=O)n(C)c(=O)n2C)n1CCC	.	.	.	.	.	14
O=C1CC(c2ccccc2)Cc2nc3ncnn3cc21 (centres undefined)	77*	53	5	80*	4	-3
COC(=O)c1cc(Br)ccc1NC(=O)Nc1ccc(C)cc1	4	-41	1	34*	9	-14
COc1ccccc1/C=C/C(=O)OCCN1C(=O)c2ccccc2C1=O	.	-32	1	.	.	-1
Cc1ccccc1NC(=O)Cn1nnc(C(=O)NCc2ccco2)c1N	6	16	2	6	-15	-4
Cc1ccc(NC(=O)C[n+]2cc(-c3ccc(C)cc3)n3c2CCC3)cc1	-4	-7	-4	-1	.	.
N#Cc1cc(N)c(Nc2ccccc2)cc1C#N	15	17	16	37*	-5	33
Cc1ccnc(NC(c2cccnc2)c2ccc3cccnc3c2O)c1 (centres undefined)	2	6	-2	4	7	-9
O=C(NCc1cccnc1)Nc1ccc(Cl)cc1	.	-46	-4	.	.	-9
O=[N+]([O-])c1ccc(N=NN(CCO)CCO)cc1	-3	-13	-3	4	-13	-15
CC(=O)c1cnc(Nc2nc(C)c3ccc(C)cc3n2)nc1C	-2	-21	-1	0	2	5
Cc1ccc(/C=N/NC(=O)c2cc(-c3cccnc3)nc3ccccc23)cc1	3	-6	5	3	68*	81*
Cc1cc(NC(=O)c2cc(-c3ccccn3)nc3ccc(Br)cc23)no1	.	-8	4	.	.	44
COc1ccc(-n2c(C)cc(C3=NNC(=NC4CC4)SC3)c2C)cc1	0	11	-6	5	-93	.
Cc1c(C(=O)N/N=C/c2c(O)ccc3ccccc23)nnn1-c1nonc1N	.	48	0	.	.	63*
Cc1ccc(C(=O)c2c3ccc([N+](=O)[O-])cc3[n+]([O-])n2CCCN)cc1	.	.	.	.	.	63*
O=S(=O)(c1ccc(Cl)c(Cl)c1)c1snnc1-c1ccccc1	58*	19	2	42*	95*	118*
CC(C)(C)c1ccc(Oc2ccc(NC(=O)c3ccccc3C(=O)O)cn2)cc1	7	-1	10	6	.	86*
CC1CC(C)(C)Nc2ccc(OC(=O)c3ccco3)cc21 (centres undefined)	4	-11	9	6	30	70*
O=C(NCc1ccco1)C(c1ccncc1)N(C(=O)Cn1nnc2ccccc21)c1ccccc1F (centres undefined)	.	-22	5	.	.	11
CC1(CC(=O)N/N=C/c2cc([N+](=O)[O-])c(O)cc2O)OCCO1	-4	2	1	1	5	21
CC1=CC(C)(C)Nc2ccc(OC(=O)C(C)N3C(=O)c4ccccc4C3=O)cc21 (centres undefined)	1	9	-2	80*	17	19
Cc1cccc(-n2ncc3c(N4CCOCC4)ncnc32)c1	8	42	3	12	-67	77*
Cc1cccc(-n2ncc3c(N4CCCC4)ncnc32)c1	6	-122	2	9	-138	29
O=C1NC2=C(C(=O)CCC2)C(c2ccc(OC(F)F)cc2)N1 (centres undefined)	.	18	12	.	.	8
CC(C)N1CC(COc2ccc(Cl)cc2Cl)OC1=O (centres undefined)	.	-26	-1	.	.	-12
O=C(O)COc1ccc(-c2nccc(-c3ccccn3)n2)cc1	-3	11	-2	-1	63*	72*
Cc1c(C(=O)N/N=C/c2ccc(N(C)C)cc2)[nH]c2ccc(Cl)cc12	0	-21	14	1	90*	73*
O=C(Nc1cc(=O)[nH]c(=O)[nH]1)c1cccc(Br)c1	12	8	11	37*	8	7
COc1ccc(-n2c(SC(C)C(=O)Nc3ncc(Cl)cc3Cl)nc3ccccc32)cc1 (centres undefined)	69*	42	66*	62*	25	77*

Compound activity (PubChem BioAssay)
